# Assay outcomes: PubChem BioAssay, National Center for Advancing Translational Sciences (NCATS)
# HCV inh: inhibitors of hepatitis C virus infection; Huh7.5.1 HCVcc-Cre infection, luciferase reporter, 44 h; Potency, µM (doses to about 41.8 µM), inactives show at the highest dose activity change, negative = inhibition, hits mostly inhibitors; 340,000 tested, 3.4% active; AID 651820; active means well fitted inhibition curve with a large enough effect; inconclusive means small, poorly fitted or top-dose-only effect, or another doubt; inactive means no such curve, though single readings can be large or run the other way; further: potency means the concentration at half of the fitted maximal effect
#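 1,000 cells/well; 4 h culture; + compound; + HCVcc-Cre (~0.5 moi); 44 h; luciferase substrate, RT 15 min; read 15 sec.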
# HCMV inh: inhibitors of human cytomegalovirus | HFF cells, HCMV-luciferase reporter, 72 h; active compounds read low | activity change, negative = inhibition, % at 57.5 µM | 410,000 tested, 4.5% active; in the data active means activity change below about -60%; inconclusive means no clear call, values can overlap the other calls; inactive means above about -39%
#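 Luciferase read-out from HCMV-luciferase-infected HFFs (MOI 1 PFU/cell) 72 h post infection at 37C; compounds added after 16 h cell attachment; activity normalized between buffer-only basal and Salinomycin (10uM) inhibitor controls.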
# Vaccinia Venus: vaccinia inhibition (Venus reporter) | Vaccinia virus Venus reporter expression, fluorescence | Potency, µM (doses to about 36.5 µM), for the others: at the highest dose activity change, negative = inhibition, hits mostly inhibitors | 330,000 tested, 0.46% active; calls by dose curve; tested in A549 cells; further: potency means the concentration at half of the fitted maximal effect; nearly all actives have a fitted effect of over 30% in size
# Vaccinia mCherry: vaccinia inhibition (mCherry reporter); Vaccinia virus mCherry reporter infection, fluorescence; Potency, µM (top dose mostly 36.5 µM), inactives show top-dose activity change, negative = inhibition, usual class: inhibitors; 310,000 tested, 0.63% active; calls by dose curve; tested in A549 cells; further: potency means the concentration at half of the fitted maximal effect; nearly all actives have a fitted effect of over 35% in size
# FMDV antiviral: blocks foot and mouth disease virus. Potency, µM (highest dose often 57.9 µM), for the others: at the highest dose activity change, negative = inhibition, most hits filed as inhibitors. FMDV antiviral cell-based qHTS. 410,000 tested, 1.2% active. AID 1159524; calls by dose curve; tested in HEK293T cells; further: read-out not given here; potency means the concentration at half of the fitted maximal effect; nearly all actives have a fitted effect of over 45% in size
# An asterisk follows results filed as active; i = inactive; ? = inconclusive; . = not tested or not shown; + = active, no number; ! = not active in a repeat; [ ] = dose if it differs, or a comment. The list is not random: actives were taken first. Their share in the collection is about 7.3%. On the % scale 0 is the no-effect control and ±100 the full control effect.
SMILES,HCV inh,HCMV inh,Vaccinia Venus,Vaccinia mCherry,FMDV antiviral
COc1ccc(Nc2ncnc3ccc(C)cc23)cc1,-6%,-72*,.,.,15%
COc1ccc(/C=N/Nc2nccnc2Cl)c(OC)c1,-30%,-10,-1%,-5%,19%
Cc1cnc(C)c(N2CCN(Cc3nc(-c4ccc(C)o4)oc3C)CC2)n1,-4%,?,-10%,-13%,-5%
CCOc1ccccc1NC(=O)N(C)CCc1c(C)nn(CC)c1C,.,14,-11%,-7%,38%
Nc1c(C(=O)CSc2nc3ccccc3o2)c(=O)[nH]c(=O)n1C1CC1,?,+,.,.,1%
COc1cccc(-c2nc(NC3CCCC3)c3ccccc3n2)c1O,2.8µM*,.,.,.,28µM*
Cc1ccc(S(=O)(=O)N2CCN(S(=O)(=O)c3ccc4c(c3)OCCCO4)CC2)cc1,.,.,-21%,10%,.
COc1cc(=O)n2c(c1C(=O)NCc1nccs1)CCN(Cc1ccccc1F)CC2,.,.,-17%,-5%,-8%
Cc1ccccc1C(=O)Nc1cccc(C(=O)OCc2cc(=O)n3c(C)csc3n2)c1,.,10,-19%,-11%,-7%
CCCCNc1c(-c2ccc(OC)c(SC(C)CC)c2)nc2cnccn12 (stereo unspecified),?,-20,-18%,?,?
Oc1c(N=Nc2ccc(F)cc2)ccc2ccccc12,0%,97,8%,?,14µM*
CCC(Cn1nnc2ccccc2c1=O)NC(=O)Nc1cc(C)cc(C)c1 (stereo unspecified),.,106,-11%,-5%,7%
COc1cccc(NC(=O)Cn2c3ccc(F)cc3c3nc4n(c(=O)c32)CCCS4)c1,5%,-61*,-7%,-5%,-7%
Cc1ccc2nc3sc(C(=O)Nc4ccc(F)cc4)cc3cc2c1,.,14,-7%,-11%,40%
Cc1cc(C)cc(NC(=O)[C@H](Cc2c[nH]c3ccccc23)NC(=O)[C@@H]2Cc3ccccc3CN2)c1,?,.,-20%,-26%,-29%
Oc1ccc(COCc2ccccc2)c2cccnc12,5µM*,-99*,?,-23%,-1%
COc1ccc(OC)c(NC(=O)CN2C(=O)COc3ccc(S(=O)(=O)NC4CCCC4)cc32)c1,.,-30,-9%,-4%,9%
CCOC(=O)c1c(C)[nH]c(C)c1S(=O)(=O)N1CCN(c2cc(Cl)ccc2C)CC1,.,-90*,-15%,-29%,13%
COC(=O)N(Cc1ccccc1NC(=O)OC(C)(C)C)C(C(=O)NC1CCCC1)C(=O)c1c(C)cc(C)cc1C (stereo unspecified),.,-37,.,.,.
CN(C)c1ccc2nc3ccc(=O)cc-3sc2c1,.,-78*,?,73%,75%
COc1cc(C2C3=C(Nc4ncnn42)c2ccccc2CC3)cc(OC)c1OC (stereo unspecified),?,-89*,.,.,8%
Cc1ccc(NC(=S)NCCc2ccc(S(N)(=O)=O)cc2)cc1C,?,-39,-9%,-9%,-21%
O=C(CSc1nnc(-c2cccnc2)s1)Nc1ccnc2ccccc12,?,-92*,-30%,?,?
Cc1ccc(Cl)cc1NC(=O)c1ccc(CSc2nnnn2C)cc1,?,-61*,-7%,.,-3%
OCc1ccc(O)c2ncccc12,11µM*,-98*,?,.,-24%
SMILES,HCV inh,HCMV inh,Vaccinia Venus,Vaccinia mCherry,FMDV antiviral
Cn1c(=O)c2c(SCC(=O)Nc3ccccc3C(F)(F)F)nc(C3CCCC3)nc2n(C)c1=O,.,3,-19%,-10%,-2%
COc1ccc2ccccc2c1CN1CCc2nnc(CNC(=O)c3cccc(F)c3)n2CC1,.,.,0%,i,-5%
COc1cc2c3nc4n(c(=O)c3n(CC(=O)NCC3CCCO3)c2cc1OC)CCS4 (stereo unspecified),25%,-92*,-10%,i,-12%
COc1ccccc1-c1noc2nc(N(C)Cc3ccc(F)cc3)ccc12,.,-9,.,.,.
COc1cccc(/C=N/Nc2ncnc(Cl)c2N)c1O,5.6µM*,-97*,5µM*,3.5µM*,-10%
CN1/C(=C\C(=O)c2cccnc2)C(C)(C)c2ccccc21,8%,-2,-17%,-4%,18%
CN1C(C(=O)c2ccccc2)=C(NC(=O)c2ccccc2Br)c2ccccc2S1(=O)=O,.,-22,-14%,-14%,18%
CNC[C@H](CC1CCCCC1)NC[C@H](CO)NCC1(c2ccccc2)CC1,?,?,-16%,-8%,-14%
COc1cccc(CCN2CCC(CNS(=O)(=O)c3cc(-c4cc(C)no4)ccc3C)CC2)c1,13µM*,0,.,.,?
CCCOC(=O)C1=C(C)NC2=C(C(=O)C(C(=O)OC)C(C)C2)C1c1ccc(N(CC)CC)cc1 (stereo unspecified),10µM*,33,-21%,-19%,8%
CCN(C(C)=O)c1cnc(C=NNC(N)=S)c2ccccc12,6.3µM*,-97*,?,?,2%
Oc1c(N=Nc2nn[nH]n2)ccc2ccccc12,.,-85*,?,?,?
CCC(=O)Nc1cc(C(=O)NCC2CCCN2CC)c(OC)cc1N(C)C (stereo unspecified),12%,48,.,.,-19%
CC1=Nc2cc(C(=O)NCCCOC(C)C)ccc2Sc2ccccc21,-10%,+,-24%,-3%,8%
COc1cccc(/C=N/Nc2nccnc2Cl)c1O,2.5µM*,-96*,?,1.3µM*,13µM*
NC1(C(=O)O)CCCc2ccc(N(CCCl)CCCl)cc21 (stereo unspecified),?,-63*,3%,-17%,-3%
O=C(NC1=NC2CCCCC2N1)c1ccccc1 (stereo unspecified),19%,-6,-6%,i,13µM*
Cc1c(Br)c([N+](=O)[O-])nn1CC(=O)Nc1c(C)n(C)n(-c2ccccc2)c1=O,3%,-102*,.,.,-5%
Brc1ccc2ncnc(Nc3cccc4ccccc34)c2c1,?,-66*,-29%,-22%,.
Cc1nn(C)cc1C(=O)Nc1c(C)nn(Cc2ccccc2Cl)c1C,7%,-80*,-7%,-21%,-1%
COc1ccc(-c2cnc3c(NC=O)cc(-c4ccc(F)cc4)cn23)cc1OC,.,?,?,11µM*,?
Cc1nc2sc(C(c3ccccc3)N3CCOCC3)c(O)n2n1 (stereo unspecified),-2%,-2,-3%,i,.
O=C(Cc1ccc(-c2ccccc2)cc1)NCCS(=O)(=O)N1CCN(c2ccccc2F)CC1,.,32,-19%,i,-9%
COc1ccc(C2CC(=O)C(c3ccccc3OC)=CN2Cc2ccccc2)cc1 (stereo unspecified),.,27,.,.,.
N/C(Cc1ccc(Cl)cc1)=N\OC(=O)c1cccc2ccccc12,7.1µM*,-19,-13%,-16%,?
O=C(Nc1ccccc1OCc1cc(=O)n2ccccc2n1)Nc1ccccc1C(F)(F)F,.,-3,-6%,-2%,5%
